# Test results as given in PubChem BioAssay (NCATS).
# Results filed as inconclusive are left out. A call without a number means that no potency is given here. Calls of active or inactive are those of the source. Calls follow the shape of the dose curve; as a rule, active = well fitted curve in the direction sought with a large enough effect; inconclusive = small, poorly fitted or top-dose-only effect, or another doubt; inactive = no such curve, though single readings can be large; an effect the other way counts as inactive or inconclusive.
# Target: Voltage-gated inwardly rectifying potassium channel KCNH2 (Homo sapiens) (UniProt Q12809)
# Experiment: qHTS Assay for Small Molecule Inhibitors of the Human hERG Channel Activity (AID 588834);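 also: lower thallium flux fluorescence means stronger hERG block; nearly all actives have a fitted effect of over 50% in size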; also: potency is read from the fitted curve at half-maximal effect
# Conditions: U2OS BacMam hERG, FluxOR thallium flux fluorescence; series mostly up to 46.1 µM
# In short: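 Measured: FluxOR fluorescence after thallium stimulation in U2OS cells transduced with hERG by baculovirus. Compounds pre-incubated around 10 min; medium Opti-MEM with 2% FCS. AC50 from Hill equation.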
# Voltage-gated inwardly rectifying potassium channel KCNH2 (Homo sapiens), sequence (Q12809 whole entry, looked up): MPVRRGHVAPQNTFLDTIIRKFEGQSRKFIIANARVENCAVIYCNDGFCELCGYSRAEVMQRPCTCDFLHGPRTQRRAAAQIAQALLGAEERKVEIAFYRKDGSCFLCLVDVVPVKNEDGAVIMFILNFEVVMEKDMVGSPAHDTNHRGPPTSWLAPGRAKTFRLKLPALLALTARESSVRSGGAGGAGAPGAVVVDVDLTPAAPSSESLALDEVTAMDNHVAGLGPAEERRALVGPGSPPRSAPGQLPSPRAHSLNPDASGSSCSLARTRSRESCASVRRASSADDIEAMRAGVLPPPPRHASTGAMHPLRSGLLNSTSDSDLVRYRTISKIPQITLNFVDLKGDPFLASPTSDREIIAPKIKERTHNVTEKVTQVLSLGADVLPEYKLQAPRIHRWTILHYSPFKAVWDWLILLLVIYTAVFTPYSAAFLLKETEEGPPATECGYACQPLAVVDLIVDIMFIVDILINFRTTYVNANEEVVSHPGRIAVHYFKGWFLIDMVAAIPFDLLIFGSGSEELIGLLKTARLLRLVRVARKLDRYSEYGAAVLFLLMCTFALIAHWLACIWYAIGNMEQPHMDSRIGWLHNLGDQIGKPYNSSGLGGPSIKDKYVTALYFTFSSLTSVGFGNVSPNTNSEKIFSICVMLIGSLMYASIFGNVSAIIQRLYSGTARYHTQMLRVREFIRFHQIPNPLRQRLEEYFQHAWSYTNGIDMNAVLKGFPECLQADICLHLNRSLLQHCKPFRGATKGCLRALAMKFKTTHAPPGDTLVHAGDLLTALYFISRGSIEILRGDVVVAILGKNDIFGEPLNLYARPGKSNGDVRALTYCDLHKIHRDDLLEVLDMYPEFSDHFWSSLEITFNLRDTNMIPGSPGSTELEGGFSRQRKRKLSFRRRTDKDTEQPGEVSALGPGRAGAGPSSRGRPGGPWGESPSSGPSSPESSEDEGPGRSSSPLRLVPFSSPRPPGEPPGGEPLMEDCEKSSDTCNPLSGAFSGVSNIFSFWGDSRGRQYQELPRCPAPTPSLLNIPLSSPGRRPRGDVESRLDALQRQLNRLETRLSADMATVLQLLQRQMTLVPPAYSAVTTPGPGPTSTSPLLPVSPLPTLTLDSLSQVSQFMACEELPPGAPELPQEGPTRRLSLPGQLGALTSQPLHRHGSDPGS
row,SMILES,Potency
1,OC(c1ccccc1)(c1ccccc1)C1CN2CCC1CC2 (configuration not stated),3.55 µM (active)
2,c1csc(C2(N3CCCCC3)CCCCC2)c1,inactive
3,CC(=O)OO,inactive
4,O=C1CN=C(c2ccccc2)c2cc(Cl)ccc2N1CC1CC1,inactive
5,O=C(CS(=O)C(c1ccccc1)c1ccccc1)NO (configuration not stated),inactive
6,O=C1CCCCC1CN1CCCCC1 (configuration not stated),inactive
7,O=C1CN(O)C(c2ccccc2)=c2cc(Cl)ccc2=N1,inactive
8,CCC(N)Cc1c[nH]c2ccccc12 (configuration not stated),inactive
9,CC(N)Cc1ccc(O)cc1 (configuration not stated),inactive
10,CN1C2CCC1CC(OC(c1ccccc1)c1ccc(Cl)cc1)C2 (configuration not stated),0.501 µM (active)
11,CN1[C@@H]2CC[C@H]1CC(OC1c3ccccc3CCc3ccccc31)C2 (some centres not stated),8.91 µM (active)
12,CCC(=O)O[C@@](Cc1ccccc1)(c1ccccc1)[C@@H](C)CN(C)C,inactive
13,C=CCN1CCC23c4c5ccc(O)c4O[C@H]2C(=O)CC[C@@]3(O)C1C5 (some centres not stated),inactive
14,CCC1C(C)=NN=C(c2ccc(OC)c(OC)c2)c2cc(OC)c(OC)cc21 (configuration not stated),inactive

# Target: Luciferin 4-monooxygenase (Photinus pyralis) (UniProt P08659)
# Experiment: Biochemical firefly luciferase enzyme assay for NPC (AID 624030);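 also: purified P. pyralis luciferase at 10 nM with luciferin and ATP substrate; nearly all actives have a fitted effect of over 70% in size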
# Conditions: purified P. pyralis luciferase, luminescence, 5 min; series mostly up to 58.6 µM
# In short: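 Direct inhibition of firefly luciferase enzyme (10 nM final, 50 mM Tris Acetate) assessed by luminescence within 5 minutes. Percent activity scaled between DMSO and PTC124 positive control, with concentration-effect curves classified by fit quality and response.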
# Luciferin 4-monooxygenase (Photinus pyralis), sequence (P08659 whole entry, looked up): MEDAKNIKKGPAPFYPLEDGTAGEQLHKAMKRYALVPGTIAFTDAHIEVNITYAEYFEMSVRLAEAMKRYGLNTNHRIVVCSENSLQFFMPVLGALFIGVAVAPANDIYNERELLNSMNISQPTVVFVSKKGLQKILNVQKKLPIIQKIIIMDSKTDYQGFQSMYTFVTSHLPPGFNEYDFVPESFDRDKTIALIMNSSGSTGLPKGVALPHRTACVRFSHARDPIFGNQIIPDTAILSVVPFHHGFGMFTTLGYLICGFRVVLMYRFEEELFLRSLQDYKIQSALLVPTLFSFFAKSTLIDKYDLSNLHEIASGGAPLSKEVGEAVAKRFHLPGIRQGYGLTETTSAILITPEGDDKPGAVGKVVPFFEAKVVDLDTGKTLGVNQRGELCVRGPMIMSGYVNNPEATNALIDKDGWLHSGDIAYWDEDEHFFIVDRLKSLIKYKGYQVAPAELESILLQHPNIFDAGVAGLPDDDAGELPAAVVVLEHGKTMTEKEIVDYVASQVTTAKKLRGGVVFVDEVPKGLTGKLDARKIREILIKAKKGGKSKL
row,SMILES,Potency
1,O=C(NC(=O)c1c(F)cccc1F)Nc1ccc(Cl)c(Oc2ncc(C(F)(F)F)cc2Cl)c1,inactive
2,COc1ccc2c3c1O[C@H]1C(=O)CC[C@H]4[C@@H](C2)N(C)CC[C@]314,inactive
3,CNC(C)C(O)c1ccc(O)cc1 (configuration not stated),inactive
4,CCCC(C)(COC(N)=O)COC(=O)NC1CC1 (configuration not stated),inactive
5,COc1ccc(OC)c(C(O)C(C)N)c1 (configuration not stated),inactive
6,O=c1[nH]cc(N(CCCl)CCCl)c(=O)[nH]1,inactive
7,Clc1ccc(Cl)cc1,inactive
8,OC(c1ccccc1)(c1ccccc1)C1CN2CCC1CC2 (configuration not stated),inactive
9,O=C1CN=C(c2ccccc2)c2cc(Cl)ccc2N1CC1CC1,inactive
10,O=C(CS(=O)C(c1ccccc1)c1ccccc1)NO (configuration not stated),inactive
11,O=C1CCCCC1CN1CCCCC1 (configuration not stated),inactive
12,CCC(N)Cc1c[nH]c2ccccc12 (configuration not stated),inactive
13,CC(N)Cc1ccc(O)cc1 (configuration not stated),inactive
14,CN1C2CCC1CC(OC(c1ccccc1)c1ccc(Cl)cc1)C2 (configuration not stated),inactive
15,CN1[C@@H]2CC[C@H]1CC(OC1c3ccccc3CCc3ccccc31)C2 (some centres not stated),inactive
16,C=CCN1CCC23c4c5ccc(O)c4O[C@H]2C(=O)CC[C@@]3(O)C1C5 (some centres not stated),inactive
17,CCC1C(C)=NN=C(c2ccc(OC)c(OC)c2)c2cc(OC)c(OC)cc21 (configuration not stated),inactive

# System: not listed separately
# Experiment: S16 Schwann cell viability assay (CellTiter-Glo assay) (AID 624031); also: nearly all actives have a fitted effect of over 70% in size; also: potency is read from the fitted curve at half-maximal effect
# Conditions: S16 rat Schwann cells viability, 24 h; series mostly up to 57.5 µM
# In short: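 Native S16 rat Schwann cells, 500-750 cells/well in DMEM with 10% FBS, dosed with compound after overnight culture and incubated 24h at 37 degree Celsius/5% CO2. Viability by CellTiter-Glo luminescence; % activity normalized to no-cell wells and DMSO-treated cells.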
row,SMILES,Potency
1,O=[N+]([O-])c1cc(I)c(O)c(I)c1,inactive
2,CCC1(c2ccccc2)C(=O)NC(=O)N(C)C1=O (configuration not stated),inactive
3,O=C(NC(=O)c1c(F)cccc1F)Nc1ccc(Cl)c(Oc2ncc(C(F)(F)F)cc2Cl)c1,inactive
4,COc1ccc2c3c1O[C@H]1C(=O)CC[C@H]4[C@@H](C2)N(C)CC[C@]314,inactive
5,Clc1ccc(C2(Cn3cncn3)OCCO2)c(Cl)c1,inactive
6,COC([CH2][Hg])CNC(=O)c1ccccc1OCC(=O)O (configuration not stated),inactive
7,CNC(C)C(O)c1ccc(O)cc1 (configuration not stated),inactive
8,C=CCC1(C(C)CCC)C(=O)N=C(S)NC1=O (configuration not stated),inactive
9,CCCC(C)(COC(N)=O)COC(=O)NC1CC1 (configuration not stated),inactive
10,COc1ccc(OC)c(C(O)C(C)N)c1 (configuration not stated),inactive
11,CN1CCCC(=C(c2cccs2)c2cccs2)C1,inactive
12,O=C1CC[C@@]2(O)C3Cc4ccc(O)c5c4C2(CCN3CC2CC2)[C@H]1O5 (some centres not stated),inactive
13,CCCCNCC(O)c1ccc(O)cc1 (configuration not stated),inactive
14,C#CC(C)(O)CC (configuration not stated),inactive
15,CC(C)(O)C1C2OC(=O)C1C1(O)CC3OC34C(=O)OC2C14C (configuration not stated),inactive
16,CC[N+](C)(CC)CCOC(=O)C(O)(c1ccccc1)c1ccccc1,inactive
17,O=c1[nH]cc(N(CCCl)CCCl)c(=O)[nH]1,inactive
18,Cn1sc(Cl)cc1=O,inactive

row,SMILES,Potency
1,CCC1(c2ccccc2)C(=O)NC(=O)NC1=O,inactive
2,Oc1cccc[c]1[Hg][Cl],1.28 µM (active)
3,Clc1ccc(Cl)cc1,inactive
4,CCC1(C)CC(=O)NC(=O)C1,inactive
5,O=C(CCl)c1ccc(Oc2ccc(C(=O)CCl)cc2)cc1,inactive
6,OC(c1ccccc1)(c1ccccc1)C1CN2CCC1CC2 (configuration not stated),inactive
7,c1csc(C2(N3CCCCC3)CCCCC2)c1,inactive
8,CC(=O)OO,inactive
9,O=C1CN=C(c2ccccc2)c2cc(Cl)ccc2N1CC1CC1,inactive
10,O=C1CCCCC1CN1CCCCC1 (configuration not stated),inactive
11,O=C1CN(O)C(c2ccccc2)=c2cc(Cl)ccc2=N1,inactive
12,CCC(N)Cc1c[nH]c2ccccc12 (configuration not stated),inactive
13,CC(N)Cc1ccc(O)cc1 (configuration not stated),inactive
14,CN1C2CCC1CC(OC(c1ccccc1)c1ccc(Cl)cc1)C2 (configuration not stated),20.3 µM (active)
15,CCC(=O)O[C@@](Cc1ccccc1)(c1ccccc1)[C@@H](C)CN(C)C,inactive
16,C=CCN1CCC23c4c5ccc(O)c4O[C@H]2C(=O)CC[C@@]3(O)C1C5 (some centres not stated),inactive
17,CCC1C(C)=NN=C(c2ccc(OC)c(OC)c2)c2cc(OC)c(OC)cc21 (configuration not stated),inactive

# System: not listed separately
# Experiment: S16 Schwann cell PMP22 intronic element firefly luciferase assay (AID 624032); also: nearly all actives have a fitted effect of over 30% in size; also: potency is read from the fitted curve at half-maximal effect
# Conditions: S16 rat Schwann cells, PMP22 element FLuc, 24 h; series mostly up to 57.5 µM
# In short: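 Luciferase reporter of PMP22 intronic-element expression in stably transfected S16 rat Schwann cells, read by ONE-Glo luminescence after 24 h compound exposure at 37 C. Activity scaled between DMSO (0%) and positive-control PTC124; concentration-effect curves quality-classified.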
row,SMILES,Potency
1,O=[N+]([O-])c1cc(I)c(O)c(I)c1,inactive
2,CCC1(c2ccccc2)C(=O)NC(=O)N(C)C1=O (configuration not stated),inactive
3,O=C(NC(=O)c1c(F)cccc1F)Nc1ccc(Cl)c(Oc2ncc(C(F)(F)F)cc2Cl)c1,inactive
4,CNC(C)C(O)c1ccc(O)cc1 (configuration not stated),2.28 µM (active)
5,C=CCC1(C(C)CCC)C(=O)N=C(S)NC1=O (configuration not stated),inactive
6,CCCC(C)(COC(N)=O)COC(=O)NC1CC1 (configuration not stated),inactive
7,COc1ccc(OC)c(C(O)C(C)N)c1 (configuration not stated),inactive
8,CN1CCCC(=C(c2cccs2)c2cccs2)C1,inactive
9,O=C1CC[C@@]2(O)C3Cc4ccc(O)c5c4C2(CCN3CC2CC2)[C@H]1O5 (some centres not stated),inactive
10,CCCCNCC(O)c1ccc(O)cc1 (configuration not stated),1.81 µM (active)
11,C#CC(C)(O)CC (configuration not stated),inactive
12,CC(C)(O)C1C2OC(=O)C1C1(O)CC3OC34C(=O)OC2C14C (configuration not stated),inactive
13,Cn1sc(Cl)cc1=O,inactive
14,CCC1(c2ccccc2)C(=O)NC(=O)NC1=O,inactive
15,Oc1cccc[c]1[Hg][Cl],0.642 µM (active)
16,Clc1ccc(Cl)cc1,inactive
17,CCC1(C)CC(=O)NC(=O)C1,inactive
18,O=C(CCl)c1ccc(Oc2ccc(C(=O)CCl)cc2)cc1,inactive
19,c1csc(C2(N3CCCCC3)CCCCC2)c1,inactive
20,CC(=O)OO,inactive
21,O=C1CN(O)C(c2ccccc2)=c2cc(Cl)ccc2=N1,inactive
22,CCC(N)Cc1c[nH]c2ccccc12 (configuration not stated),inactive
23,CC(N)Cc1ccc(O)cc1 (configuration not stated),9.07 µM (active)
24,CN1C2CCC1CC(OC(c1ccccc1)c1ccc(Cl)cc1)C2 (configuration not stated),25.6 µM (active)
25,CN1[C@@H]2CC[C@H]1CC(OC1c3ccccc3CCc3ccccc31)C2 (some centres not stated),inactive
26,CCC1C(C)=NN=C(c2ccc(OC)c(OC)c2)c2cc(OC)c(OC)cc21 (configuration not stated),7.21 µM (active)
